Measured values reported in paper PMC4336329 (PLoS ONE, 2015).
Hit rate of the full screen: of about 310,000 compounds, about 14,000 (4.5%) showed an effect of 50% or more. The effect is printed as a negative number. Shown is part of a subset that was picked to be rich in strong results.

target: human ether-à-go-go-related gene (hERG) potassium channel (human, UniProt Q12809); experiment: primary screen, population patch clamp on CHO cells stably expressing hERG; higher = less effect of the substance
Sequence (Q12809 whole entry, looked up): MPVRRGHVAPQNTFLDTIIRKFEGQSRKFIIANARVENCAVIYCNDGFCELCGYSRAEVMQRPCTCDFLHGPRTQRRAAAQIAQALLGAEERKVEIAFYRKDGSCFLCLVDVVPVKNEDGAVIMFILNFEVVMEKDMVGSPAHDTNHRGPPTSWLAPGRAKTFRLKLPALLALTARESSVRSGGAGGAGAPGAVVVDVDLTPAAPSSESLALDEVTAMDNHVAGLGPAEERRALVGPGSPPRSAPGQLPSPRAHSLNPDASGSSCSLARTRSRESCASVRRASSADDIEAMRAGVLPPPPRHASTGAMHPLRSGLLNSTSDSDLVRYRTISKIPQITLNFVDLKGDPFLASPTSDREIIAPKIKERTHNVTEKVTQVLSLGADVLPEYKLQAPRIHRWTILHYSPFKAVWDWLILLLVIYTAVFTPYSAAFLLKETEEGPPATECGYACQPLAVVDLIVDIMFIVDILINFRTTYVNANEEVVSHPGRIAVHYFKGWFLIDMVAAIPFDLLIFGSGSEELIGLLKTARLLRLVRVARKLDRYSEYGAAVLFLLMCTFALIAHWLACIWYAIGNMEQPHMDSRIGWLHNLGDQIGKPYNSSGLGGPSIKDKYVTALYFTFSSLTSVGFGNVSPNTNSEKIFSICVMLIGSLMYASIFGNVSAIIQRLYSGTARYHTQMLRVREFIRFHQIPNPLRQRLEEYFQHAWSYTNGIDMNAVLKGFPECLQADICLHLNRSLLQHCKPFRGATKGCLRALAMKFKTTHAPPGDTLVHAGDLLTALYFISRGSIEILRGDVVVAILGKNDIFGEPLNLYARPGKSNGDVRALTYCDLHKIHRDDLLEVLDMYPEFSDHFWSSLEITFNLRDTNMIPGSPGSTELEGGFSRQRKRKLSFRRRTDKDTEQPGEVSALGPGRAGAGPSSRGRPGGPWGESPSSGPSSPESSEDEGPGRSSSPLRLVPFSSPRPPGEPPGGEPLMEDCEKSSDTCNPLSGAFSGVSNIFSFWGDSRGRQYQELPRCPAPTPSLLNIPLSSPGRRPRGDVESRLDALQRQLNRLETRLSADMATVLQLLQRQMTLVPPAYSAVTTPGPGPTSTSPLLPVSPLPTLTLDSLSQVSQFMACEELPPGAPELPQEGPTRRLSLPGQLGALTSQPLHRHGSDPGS
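Also: peak tail current of the secondary pulse compared with the same well before compound.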

SMILES | hERG current change (%, negative = inhibition) at 10uM [%]
COc1ccc(NC(=O)C2CCCN(c3cnccn3)C2)c(OC)c1 (stereo not drawn) | 21.4
CCn1cc(/C=C(\NC(=O)c2ccccc2F)C(=O)NCCCn2ccnc2)c2ccccc21 | -69
CCCCn1c(N2CCC(Cc3ccccc3)CC2)nc2c1c(=O)[nH]c(=O)n2C | -49.4
CCOC(=O)N1CCN(CCC(=O)c2ccc(OC)cc2)CC1.Cl | -18.2
CCN1C(C(=O)Nc2cc(C)on2)=C(O)c2ccccc2S1(=O)=O | 24.7
CCCCc1nc(S(=O)(=O)c2ccc(Cl)cc2)c(N2CCOCC2)o1 | -69.6
CC[N+](C)(C)CC/C=C1/c2ccccc2Sc2ccc(Cl)cc21.[Br-] | -25.3
CC(C)(C)NC(=O)c1ccc2c(c1)C1C3CCC(C3)C1C(c1ccccc1)N2 (stereo not drawn) | 5.59
O=C(COC(=O)c1cc([N+](=O)[O-])ccc1N1CCOCC1)Nc1ccc(Cl)cn1 | -61.5
CCN1CCN(CC(O)COc2ccc(Cl)cc2)CC1.Cl (stereo not drawn) | -36.2
Cc1ccc(NC(=S)N(CCCN2CCOCC2)Cc2ccco2)cc1C | -31.9
CC(C)(C)c1ccc(NC(=O)N2CCCN(c3ccc([N+](=O)[O-])cn3)CC2)cc1 | -25.9
CCOc1ccc(C(=O)NC(C(=O)NCCc2ccc(OC(F)F)cc2)C(C)C)cc1 (stereo not drawn) | -62.6
COc1ccc(CN2CCCC(CO)(Cc3ccc(F)cc3)C2)c(OC)c1OC (stereo not drawn) | -71.1
O=C1COc2ccc(C(=O)COC(=O)Cc3ccc(F)cc3)cc2N1 | -23.8
COCCn1c(SCC(=O)N2CCCCC2)nc2cccnc21 | -1.5
COc1cccc(OCc2cc(C(=O)N(Cc3nccn3C)C(C)C)no2)c1 | 8.5
COc1ccc(OCCn2c(=N)n(CCO)c3ccccc32)cc1.Cl | -24.2
O=C1CC2(CCN(C(=O)COc3ccccc3F)CC2)Oc2ccccc21 | -49.1
Cc1nn(CC(=O)NCCCN2CCN(C)CC2)c(=O)c2cc(-c3ccccc3)nn12 | 0.586
CC(=O)c1ccc(C(=O)NC2CCCN(Cc3ccc(Cl)cc3)C2)s1 (stereo not drawn) | -66.4
CS(=O)(=O)Nc1ccc(C(=O)Nc2ccccc2C(=O)NCc2ccco2)cc1 | -69.2

SMILES | hERG current change (%, negative = inhibition) at 10uM [%]
O=C(C1CCN(C2CCN(C/C(Cl)=C/c3ccccc3)CC2)CC1)N1CCOCC1 | -64.1
Cc1nnsc1Sc1ccccc1C(=O)O | 8.3
COCCCNCCOCCOc1ccccc1-c1ccccc1.O=C(O)C(=O)O | -29.4
Cc1cc(N2CCN(C)CC2)nc2ccc(NC(=O)c3cccnc3Cl)cc12 | -2.54
CCN(Cc1ccccc1)S(=O)(=O)c1cc(C(=O)O)ccc1OC | 14.1
OCCN(Cc1ccccc1)Cc1ccc(Cl)cc1Cl | -14
C/C(=N\N1CCCCC1c1cccnc1)c1c(O)n(C2CCCCC2)c(=S)[nH]c1=O (stereo not drawn) | 0.0734
S=C(Nc1ccc(Br)cc1)N1CCN(C2CCCCC2)CC1 | -17.3
COc1ccc(OCC(=O)Nc2c(C(=O)N(CCN(C)C)Cc3ccco3)oc3ccccc23)cc1 | -77
COc1ccc(-c2noc(CN(C(=O)c3cccs3)C(C)C)n2)cc1 | -28.6
COc1cccc(C2CC(c3cccs3)=NN2S(C)(=O)=O)c1OC (stereo not drawn) | 7.29
COC(=O)c1ccc(CSc2nnc(CS(=O)Cc3ccc(Br)cc3)n2-c2ccccc2)cc1 (stereo not drawn) | -12
Fc1cc(Br)ccc1NC(=S)Nc1cccnc1 | 0.43
CNC(=O)NC(=O)COC(=O)c1n[nH]c2ccccc12 | 16.5
Cn1cc(CN2CCC(O)CC2)c(-c2ccc(Oc3ccccc3)cc2)n1 | -23.7
O=C(/C=C/c1cccc([N+](=O)[O-])c1)N1CCN(Cc2ccccc2)CC1 | -47.5
CC(C)N1CCN(Cc2cc(F)ccc2-n2cccn2)CC1CCO (stereo not drawn) | 11.2
O=C(N/N=C\c1cccnc1)C1c2ccccc2Oc2ccccc21 | 0.415
O=C1CC(N2CCN(c3ccc(F)cc3)CC2)C(=O)N1Cc1cccs1 (stereo not drawn) | -42.5
CCCCC[n+]1ccn(C2=C([O-])c3ccccc3C(=O)/C2=N\S(=O)(=O)c2ccc(Br)cc2)c1 | -39.1
O=C(N/N=C/c1cccnc1)c1ccc2c(c1)OCCO2 | 8.1
O=C(NCc1ccncc1)c1cc(S(=O)(=O)N2CCOCC2)c(Cl)cc1Cl | -13.3

SMILES | hERG current change (%, negative = inhibition) at 10uM [%]
COc1ccc(F)cc1S(=O)(=O)NCC(c1ccc2c(c1)OCO2)N1CCN(C)CC1 (stereo not drawn) | -45.6
Cc1ccc(N(CC(=O)NCCSc2nc3ccccc3s2)S(=O)(=O)c2ccccc2)c(C)c1 | -42.1
COc1cccc(CC2(CO)CCN(Cc3cnc(-c4cccc(C)c4)nc3)CC2)c1 | -19.9
O=C(O)c1ccc(/C=N/N2CCN(c3ccccc3)CC2)cc1 | 7.59
CCN1CCN(C/C(C)=C/c2ccccc2)CC1 | 4.72
CC1CCC/C(=C\Nc2ccc(O)cc2)C1=O (stereo not drawn) | -0.0111
CC(=O)N(CCC(c1ccccc1)c1ccco1)Cc1cccs1 (stereo not drawn) | -52.9
O=C(CSc1nnc(COc2ccc(Cl)cc2)o1)NC1CC2CCC1C2 (stereo not drawn) | 11.5
CCCOc1ccc(C(C)(O)CN2CCOCC2)cc1 (stereo not drawn) | 15.6
COc1ccc(CCN(C)Cc2c(O)ccc3cc(Br)ccc23)cc1OC | -59.5
CCCc1cc(=O)oc2cc(OCC(=O)NCCCn3ccnc3)c(Cl)cc12 | -72.3
CC(=O)c1ccc(N2CCN(C(=O)c3cccs3)CC2)c(F)c1 | -28.3
C/C(=N\NC(=S)NC(C)C)c1ccc(C(C)(C)C)cc1 | 11.1
Cc1ccc(OCC(=O)NNC(=O)c2cc(C)[nH]n2)cc1 | 24.6
CCOC(=O)c1[nH]c2ccc(F)cc2c1NC(=O)CN1CCc2cc(OC)c(OC)cc2C1 | -0.0862
Cc1nc(NC2CCCCC2)c2nnn(Cc3ccccc3Cl)c2n1 | 8.09
O=C(c1cccc(F)c1)N1CCN(S(=O)(=O)c2ccccc2)CC1 | 0.349
CN(CC(=O)Nc1cccc(C#N)c1)Cc1ccc(Cl)cc1 | -34.1
CC(=O)n1cc([C@H]2C=C(C(=O)Nc3ccccc3)O[C@@H](OCc3ccc(CO)cc3)C2)c2ccccc21 | -2.85
Cc1ccc(S(=O)(=O)N2CCC(C(=O)NCCN3CCOCC3)CC2)cc1C | 8.7
CCCCNC(=O)/C=C/c1ccc(S(=O)(=O)Nc2ccc(OC)cc2)cc1 | 3.52
COC(=O)c1c(C(=O)OC)c(-c2ccc(F)cc2)n2c1CS(=O)C2 (stereo not drawn) | 26.7

SMILES | hERG current change (%, negative = inhibition) at 10uM [%]
Cc1cccc(NC(=O)c2cc([N+](=O)[O-])ccc2N2CCCCC2)n1 | -35.1
Cc1ccc(C(=O)n2nnc3ccccc32)cc1 | 7.37
Cc1onc(-c2ccccc2)c1C(=O)c1ccccc1 | 3.87
Cc1cccc(NC(=O)c2ccc(NCCc3ccccc3)c([N+](=O)[O-])c2)c1 | 6.78
COC/C=C/C1=CC2=CC(=O)C(C)(OC(=O)c3cnc4ccccc4n3)C(=O)C2=CN1Cc1ccco1 (stereo not drawn) | 0.0609
O=C(Cn1cnc([N+](=O)[O-])c1)NCc1ccc(F)cc1 | 7.86
O=C(NCC(=O)N1CCC2(CC1)NCCc1[nH]cnc12)c1cccc(Cl)c1 | 12.5
CCOc1ccc2[nH]c(=O)c(CN(CC3CCCN3CC)C(=O)NCc3ccccc3)cc2c1 (stereo not drawn) | -63.2
O=C(COc1ccccc1Cl)NCCCNC(=O)c1ccco1 | 2.17
CCOC(=O)CSc1nnc(Cc2ccccc2)n1-c1ccc(C)cc1 | -37.4
CCN(CC(=O)Nc1c(F)cccc1F)C(=O)CCCNC(=O)c1ccc(Cl)cc1 | -7.06
O=C1N=C(N2CCN(c3ccccc3)CC2)S/C1=C/c1ccco1 | -53.8
O=C(COc1ccc([N+](=O)[O-])cc1)N(Cc1cccs1)C1CCS(=O)(=O)C1 (stereo not drawn) | -52.3
Cc1c(C(=O)N2CCN(c3ccccc3F)CC2)sc2ncn(CC(=O)N3CCOCC3)c(=O)c12 | -3.64
COc1cc(CCc2ccc3c(c2)OCO3)oc(=O)c1 | 4.95
CCOC(=O)c1[nH]cnc1C(=O)Nc1ccccc1OC | -2.79
O=C(CCc1nnc(CCCCc2ccccc2)o1)NCCCc1cccnc1 | -14.8
COCCOC(=O)c1c(N)n(Cc2ccccc2)c2nc3ccccc3nc12 | -36.5
COc1ccc(-c2cc(C(=O)NCc3cccs3)no2)cc1 | 7.1
CSc1ccccc1NC(=O)CN(C)S(=O)(=O)c1ccc(F)cc1 | -35.2
COc1ccc(-c2nc(CN3CCC(C(=O)NC4CC4)CC3)c(C)o2)cc1OC | -12.8
